PubChem BioAssay AID1159580 (chemical genetic matrix, 2015)
Several values for one entry are separate records, joined by “and”; a condition that tells them apart may be missing. Equal values may be shown once. Out of some 5,500 compounds screened, about 2,000 (36%) were called active. Not shown: some 18% with an inconclusive outcome. Rule as the data show it: active = normalized growth mostly below about 0.91 (no sharp cut-off); inconclusive = no clear call, values can overlap the other calls; inactive = mostly above about 0.92. The list shows a part of the results.

Test: chemical genetic growth profiling, strain panel (AID 1159580);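 also: tested at 20 µM; growth read once vehicle control cultures reached saturation at 30 °C; 1 = growth at the plate median or of vehicle wells; lower values mean less growth of the strain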
Details: S. cerevisiae deletion strains, growth OD

Measured: normalized growth

CC(=O)O[C@@H]1CC[C@@]2(C)C(CC[C@]3(C)C2CC=C2C4CC(C)(C)CC[C@]4(C(=O)O)CC[C@]23C)C1(C)C (stereo partly drawn)
active: locus YDR069C, strain doa4, stronger effect = lower value 0.84 | locus YGL173C, strain kem1, stronger effect = lower value 0.902 | locus YHR027C, strain rpn1, stronger effect = lower value 0.913 | locus YMR058W, strain fet3, stronger effect = lower value 0.655 | locus YNL209W, strain ssb2, stronger effect = lower value 0.793 | locus YOR106W, strain vam3, stronger effect = lower value 0.852 | locus YPL051W, strain arl3, stronger effect = lower value 0.833
inactive: locus YAL021C, strain ccr4, stronger effect = lower value 0.949 | locus YAL026C, strain drs2, stronger effect = lower value 0.957 | locus YAL030W, strain snc1, stronger effect = lower value 0.98 | locus YBL061C, strain skt5, stronger effect = lower value 0.955 | locus YBR009C, strain hhf1, stronger effect = lower value 1.01 | locus YBR021W, strain FUR4, stronger effect = lower value 1 | locus YBR023C, strain chs3, stronger effect = lower value 0.918 | locus YBR171W, strain sec66, stronger effect = lower value 1 | locus YBR229C, strain ROT2, stronger effect = lower value 0.992 | locus YBR231C, strain swc5, stronger effect = lower value 0.913 | locus YBR279W, strain paf1, stronger effect = lower value 0.982 | locus YCL011C, strain gbp2, stronger effect = lower value 0.965 | locus YCL016C, strain dcc1, stronger effect = lower value 0.96 | locus YCL029C, strain bik1, stronger effect = lower value 0.996 | locus YCL061C, strain MRC1, stronger effect = lower value 1 | locus YCL069W, strain vba3, stronger effect = lower value 1.01 | locus YCR088W, strain abp1, stronger effect = lower value 1.01 | locus YDL005C, strain med2, stronger effect = lower value 0.99 | locus YDL035C, strain GPR1, stronger effect = lower value 1.05 | locus YDL040C, strain nat1, stronger effect = lower value 1 | locus YDL074C, strain BRE1, stronger effect = lower value 1.07 | locus YDL101C, strain DUN1, stronger effect = lower value 0.975 | locus YDL134C, strain PPH21, stronger effect = lower value 0.974 | locus YDL185W, strain tfp1, stronger effect = lower value 0.976 | locus YDL192W, strain arf1, stronger effect = lower value 1.01 | locus YDR001C, strain nth1, stronger effect = lower value 1.01 | locus YDR101C, strain arx1, stronger effect = lower value 1.02 | locus YDR137W, strain rgp1, stronger effect = lower value 1.02 | locus YDR159W, strain sac3, stronger effect = lower value 1.03 | locus YDR162C, strain NBP2, stronger effect = lower value 1.03 | locus YDR195W, strain ref2 1.04 | locus YDR297W, strain sur2, stronger effect = lower value 0.939 | locus YDR318W, strain mcm21, stronger effect = lower value 1.01 | locus YDR334W, strain swr1, stronger effect = lower value 0.985 | locus YDR335W, strain msn5, stronger effect = lower value 0.957 | locus YDR388W, stronger effect = lower value 0.983 | locus YDR392W, strain spt3, stronger effect = lower value 0.95 | locus YDR502C, strain sam2, stronger effect = lower value 0.978 | locus YEL003W, strain gim4, stronger effect = lower value 0.976 | locus YEL037C, strain rad23, stronger effect = lower value 0.99 | locus YEL061C, strain CIN8 (second series), stronger effect = lower value 1.01 | locus YEL061C, strain CIN8, stronger effect = lower value 1 | locus YER015W, strain faa2, stronger effect = lower value 0.936 | locus YER016W, strain bim1, stronger effect = lower value 0.965 | locus YER110C, stronger effect = lower value 0.976 | locus YER111C, strain swi4, stronger effect = lower value 0.96 | locus YER155C, strain BEM2 (second series), stronger effect = lower value 0.964 | locus YER155C, strain BEM2, stronger effect = lower value 0.985 | locus YER167W, strain BCK2, stronger effect = lower value 1.01 | locus YFR010W, strain ubp6, stronger effect = lower value 0.949 | locus YGL078C, strain dbp3, stronger effect = lower value 0.977 | locus YGL086W, strain mad1, stronger effect = lower value 1.04 | locus YGL167C, strain pmr1, stronger effect = lower value 0.986 | locus YGL227W, strain vid30, stronger effect = lower value 1.01 | locus YGL240W, strain doc1, stronger effect = lower value 1.08 | locus YGL248W, strain PDE1, stronger effect = lower value 0.998 | locus YGL253W, strain hxk2, stronger effect = lower value 0.984 | locus YGR135W, strain pre9, stronger effect = lower value 0.954 | locus YGR229C, strain SMI1, stronger effect = lower value 0.988 | locus YGR252W, strain gcn5, stronger effect = lower value 0.982 | locus YHR013C, strain ard1, stronger effect = lower value 0.933 | locus YHR030C, strain SLT2, stronger effect = lower value 0.983 | locus YHR079C, strain IRE1 (second series), stronger effect = lower value 0.983 | locus YHR079C, strain IRE1, stronger effect = lower value 0.974 | locus YHR094C, strain hxt1, stronger effect = lower value 0.987 | locus YHR129C, strain ARP1, stronger effect = lower value 0.995 | locus YHR142W, strain chs7, stronger effect = lower value 0.958 | locus YHR200W, strain rpn10, stronger effect = lower value 0.987 | locus YIL066C, strain RNR3, stronger effect = lower value 1.03 | locus YIL073C, strain SPO22, stronger effect = lower value 1.01 | locus YIL125W, strain kgd1, stronger effect = lower value 0.999 | locus YIR030C, strain dcg1, stronger effect = lower value 0.985 | locus YJL092W, strain hpr5, stronger effect = lower value 1.01 | locus YJL095W, strain BCK1 (second series), stronger effect = lower value 0.966 | locus YJL095W, strain BCK1, stronger effect = lower value 1.01 and 0.986 | locus YJL115W, strain asf1, stronger effect = lower value 1.01 | locus YJL129C, strain trk1, stronger effect = lower value 1.02 | locus YJL134W, strain LCB3, stronger effect = lower value 0.996 | locus YJL154C, strain vps35, stronger effect = lower value 1.03 | locus YJL164C, strain tpk1, stronger effect = lower value 0.927 | locus YJL166W, strain qcr8, stronger effect = lower value 0.953 | locus YJL168C, strain set2, stronger effect = lower value 0.987 | locus YJL187C, strain SWE1 (second series), stronger effect = lower value 0.976 | locus YJR043C, strain POL32, stronger effect = lower value 1.06 | locus YJR066W, strain TOR1, stronger effect = lower value 0.882 | locus YKL009W, strain mrt4, stronger effect = lower value 1.03 | locus YKL068W, stronger effect = lower value 1.02 | locus YKL085W, strain MDH1 (second series), stronger effect = lower value 1.04 | locus YKL085W, strain MDH1, stronger effect = lower value 1.04 | locus YKL160W, strain elf1, stronger effect = lower value 0.954 | locus YKL190W, strain CNB1, stronger effect = lower value 1.03 | locus YKR001C, strain vps1, stronger effect = lower value 1 | locus YKR026C, strain gcn3, stronger effect = lower value 1.01 | locus YKR091W, strain srl3, stronger effect = lower value 1 | locus YLL001W, strain dnm1, stronger effect = lower value 1.01 | locus YLL026W, stronger effect = lower value 1 | locus YLL041C, strain sdh2, stronger effect = lower value 0.996 | locus YLR027C, strain aat2, stronger effect = lower value 0.981 | locus YLR039C, strain RIC1, stronger effect = lower value 1.1 | locus YLR058C, strain SHM2, stronger effect = lower value 0.989 | locus YLR102C, strain apc9, stronger effect = lower value 0.981 | locus YLR113W, strain HOG1, stronger effect = lower value 0.975 | locus YLR221C, strain rsa3, stronger effect = lower value 0.954 | locus YLR258W, strain gsy2, stronger effect = lower value 0.98 | locus YLR262C, strain YPT6 (second series), stronger effect = lower value 0.886 | locus YLR262C, strain YPT6, stronger effect = lower value 1.14 | locus YLR268W, strain sec22, stronger effect = lower value 1.01 | locus YLR320W, strain mms22, stronger effect = lower value 0.968 | locus YLR330W, strain CHS5, stronger effect = lower value 1 | locus YLR342W, strain FKS1 (second series), stronger effect = lower value 1.05 | locus YLR342W, strain FKS1, stronger effect = lower value 0.919 | locus YLR357W, strain rsc2, stronger effect = lower value 0.893 | locus YLR370C, strain arc18, stronger effect = lower value 0.957 | locus YLR371W, strain rom2, stronger effect = lower value 0.991 | locus YLR384C, strain iki3, stronger effect = lower value 0.981 | locus YLR418C, strain cdc73, stronger effect = lower value 0.984 | locus YML016C, strain PPZ1, stronger effect = lower value 0.99 | locus YML032C, strain rad52, stronger effect = lower value 1.01 | locus YML120C, strain ndi1, stronger effect = lower value 0.999 | locus YML124C, strain tub3, stronger effect = lower value 0.99 | locus YMR078C, strain ctf18, stronger effect = lower value 0.977 | locus YMR125W, strain sto1, stronger effect = lower value 1.01 | locus YMR129W, stronger effect = lower value 1.01 | locus YMR205C, strain PFK2, stronger effect = lower value 0.991 | locus YMR223W, strain ubp8, stronger effect = lower value 0.985 | locus YMR231W, strain pep5, stronger effect = lower value 0.99 | locus YMR263W, strain SAP30, stronger effect = lower value 0.985 | locus YMR307W, strain GAS1, stronger effect = lower value 0.985 | locus YNL067W, strain RPL9B, stronger effect = lower value 0.973 | locus YNL071W, strain lat1, stronger effect = lower value 1.02 | locus YNL153C, strain GIM3, stronger effect = lower value 0.988 | locus YNL183C, strain NPR1, stronger effect = lower value 0.914 | locus YNL233W, strain BNI4, stronger effect = lower value 0.991 | locus YNL248C, strain rpa49, stronger effect = lower value 1.03 | locus YNL250W, strain rad50, stronger effect = lower value 0.959 | locus YNL271C, strain bni1, stronger effect = lower value 0.981 | locus YNL298W, strain CLA4, stronger effect = lower value 0.995 | locus YNL307C, strain MCK1, stronger effect = lower value 0.985 | locus YNL322C, strain KRE1 (second series), stronger effect = lower value 0.988 | locus YNR049C, strain mso1, stronger effect = lower value 1.01 | locus YNR052C, strain pop2, stronger effect = lower value 0.985 | locus YOL012C, strain htz1 0.851 | locus YOL147C, strain pex11, stronger effect = lower value 1.01 | locus YOR001W, strain rrp6, stronger effect = lower value 1.02 | locus YOR061W, strain CKA2, stronger effect = lower value 1.04 | locus YOR069W, strain VPS5, stronger effect = lower value 0.989 | locus YOR070C, strain gyp1, stronger effect = lower value 0.986 | locus YOR080W, strain dia2, stronger effect = lower value 1 | locus YOR083W, strain WHI5, stronger effect = lower value 0.968 | locus YOR136W, strain idh2, stronger effect = lower value 0.979 | locus YOR144C, strain elg1, stronger effect = lower value 0.981 | locus YOR184W, strain ser1, stronger effect = lower value 1.05 | locus YOR231W, strain MKK1, stronger effect = lower value 0.966 | locus YOR265W, strain rbl2, stronger effect = lower value 0.984 | locus YOR270C, strain vph1, stronger effect = lower value 0.946 | locus YOR290C, strain snf2, stronger effect = lower value 0.983 | locus YOR316C, strain cot1, stronger effect = lower value 0.98 | locus YPL078C, strain atp4, stronger effect = lower value 0.992 | locus YPL106C, strain sse1, stronger effect = lower value 0.923 | locus YPL240C, strain hsp82, stronger effect = lower value 0.985 | locus YPL256C, strain CLN2, stronger effect = lower value 0.982 | locus YPR119W, strain clb2, stronger effect = lower value 0.981 | locus YPR141C, strain kar3, stronger effect = lower value 0.982 | locus YPR163C, strain tif3, stronger effect = lower value 0.991 | locus YPR167C, strain met16, stronger effect = lower value 0.987 | strain wtn01, stronger effect = lower value 1.03
